According to PubChem BioAssay (NCATS):
Inconclusive results are not listed. Where a call stands in place of a potency, no number is given. The source made the active and inactive calls. The call rests on the fitted dose curve; in most records, active means well fitted inhibition curve with a large enough effect; inconclusive means small, poorly fitted or top-dose-only effect; inactive means flat fitted curve, though single readings scatter.

system: ICS; assay: qHTS profiling for inhibitors of Plasmodium falciparum proliferation (AID 504749); further: nearly all actives have a fitted effect of over 60% in size; details: P. falciparum in erythrocytes, SYBR Green DNA, 72 h; series mostly up to 28.7 µM
Method in brief: (§1)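 Parasite proliferation within erythrocytes, 72 h exposure. Endpoint: SYBR Green I fluorescence after overnight lysis at room temperature. Controls: 0.29 uM artemisinin, DMSO.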
Potency means the concentration at half of the fitted maximal effect.

Row | Structure (SMILES) | Potency
1 | CCCC(=O)Nc1ncnc2c1ncn2C1OC2COP(=O)(O)OC2C1OC(=O)CCC (configuration not stated) | inactive
2 | CCCCCCCCCCCCCC[n+]1ccc(C)cc1 | 1580 nM (active)
3 | C[C@]12CCC(=O)C=C1CC[C@@H]1[C@@H]2[C@@H](O)C[C@@]2(C)[C@H]1CC[C@]2(O)C(=O)COP(=O)(O)O | inactive
4 | CC(NNC(=O)c1ccccc1)c1ccccc1 (configuration not stated) | inactive
5 | COC(C(=O)C(O)C(C)O)C1Cc2cc3cc(OC4CC(OC5CC(O)C(O)C(C)O5)C(O)C(C)O4)c(C)c(O)c3c(O)c2C(=O)C1OC1CC(OC2CC(OC3CC(C)(O)C(O)C(C)O3)C(O)C(C)O2)C(O)C(C)O1 (configuration not stated) | 100 nM (active)
6 | Nc1c(N=Nc2ccc(-c3ccc(N=Nc4cc(S(=O)(=O)O)c5ccccc5c4N)cc3)cc2)cc(S(=O)(=O)O)c2ccccc12 | inactive
7 | Cc1c(C)c2c(c(C)c1O)CC[C@@](C)(CCC[C@H](C)CCC[C@H](C)CCCC(C)C)O2 | inactive
8 | CCOC(=O)C1=C(C)NC(C)=C(C(=O)OCC)C1c1ccccc1C=CC(=O)OC(C)(C)C | 4470 nM (active)
9 | CC(C)N=c1cc2n(-c3ccc(Cl)cc3)c3ccccc3nc-2cc1Nc1ccc(Cl)cc1 | 3160 nM (active)
10 | COC(=O)[C@H]1[C@H]2C[C@@H]3c4[nH]c5ccccc5c4CCN3C[C@H]2C[C@@H](OC(=O)c2cc(OC)c(OC)c(OC)c2)[C@@H]1OC | 100 nM (active)
11 | CC1=C(/C=C/C(C)=C/C=C/C(C)=C/C=C/C=C(C)/C=C/C=C(C)/C=C/C2=C(C)CCCC2(C)C)C(C)(C)CCC1 | inactive
12 | Cc1cn([C@H]2C[C@H](O)[C@@H](CO)O2)c(=O)[nH]c1=O | inactive
13 | C#C[C@]1(O)CC[C@H]2[C@@H]3CCC4=CCCC[C@@H]4[C@H]3C(=C)C[C@@]21CC | 10000 nM (active)
14 | CCCCCCCCCCCCCCCC(=O)OCC(COC(=O)CCCCCCCCCCCCCCC)OC(=O)CCCCCCCCCCCCCCC | inactive
15 | CC(C(=O)O)c1ccc(N2Cc3ccccc3C2=O)cc1 (configuration not stated) | inactive
16 | CC(C)=O | inactive
17 | Cc1c(C)c2c(c(C)c1O)CC[C@@](C)(CCC[C@@H](C)CCC[C@@H](C)CCCC(C)C)O2 | inactive
18 | CO[C@H](C(=O)[C@@H](O)[C@@H](C)O)C1Cc2cc3cc(O[C@H]4C[C@@H](O[C@H]5C[C@@H](O)[C@H](O)[C@@H](C)O5)[C@@H](O)[C@@H](C)O4)c(C)c(O)c3c(O)c2C(=O)[C@H]1O[C@H]1C[C@@H](O[C@H]2C[C@@H](O[C@H]3C[C@](C)(O)[C@H](O)[C@@H](C)O3)[C@H](O)[C@@H](C)O2)[C@H](O)[C@@H](C)O1 (some centres not stated) | 79.4 nM (active)
19 | CCC(=O)NCCC1CCc2ccc3c(c21)CCO3 (configuration not stated) | inactive
20 | Cc1cc(C(=O)NNCc2ccccc2)no1 | inactive
21 | IC(I)I | inactive
22 | C=CCSSSCC=C | inactive
23 | O=C(O)c1cc(=O)c2c3nc4ccccc4oc-3cc(=O)c2[nH]1 | 891 nM (active)
24 | CCCCCCC(O)C/C=C/CCCCCCCC(=O)O (configuration not stated) | inactive
25 | C[C@]12O[C@H](C[C@]1(O)CO)n1c3ccccc3c3c4c(c5c6ccccc6n2c5c31)CNC4=O | 112 nM (active)
26 | CC1=CCC(C(C)(C)O)CC1 (configuration not stated) | inactive

system: JCK; assay: as above; details: P. falciparum in erythrocytes, SYBR Green DNA, 72 h; series mostly up to 28.7 µM
Method in brief: as §1

Row | Structure (SMILES) | Potency
27 | CCCC(=O)Nc1ncnc2c1ncn2C1OC2COP(=O)(O)OC2C1OC(=O)CCC (configuration not stated) | inactive
28 | C[C@]12CCC(=O)C=C1CC[C@@H]1[C@@H]2[C@@H](O)C[C@@]2(C)[C@H]1CC[C@]2(O)C(=O)COP(=O)(O)O | inactive
29 | CC(NNC(=O)c1ccccc1)c1ccccc1 (configuration not stated) | inactive
30 | Cc1c(C)c2c(c(C)c1O)CC[C@@](C)(CCC[C@H](C)CCC[C@H](C)CCCC(C)C)O2 | inactive
31 | CCN(CC)CCOc1ccc(-c2nc3cc(Cl)ccc3s2)cc1 | inactive
32 | CCOC(=O)C1=C(C)NC(C)=C(C(=O)OCC)C1c1ccccc1C=CC(=O)OC(C)(C)C | inactive
33 | CC(C)N=c1cc2n(-c3ccc(Cl)cc3)c3ccccc3nc-2cc1Nc1ccc(Cl)cc1 | inactive
34 | COC(=O)[C@H]1[C@H]2C[C@@H]3c4[nH]c5ccccc5c4CCN3C[C@H]2C[C@@H](OC(=O)c2cc(OC)c(OC)c(OC)c2)[C@@H]1OC | 891 nM (active)
35 | CC1=C(/C=C/C(C)=C/C=C/C(C)=C/C=C/C=C(C)/C=C/C=C(C)/C=C/C2=C(C)CCCC2(C)C)C(C)(C)CCC1 | inactive
36 | Cc1cn([C@H]2C[C@H](O)[C@@H](CO)O2)c(=O)[nH]c1=O | inactive
37 | C#C[C@]1(O)CC[C@H]2[C@@H]3CCC4=CCCC[C@@H]4[C@H]3C(=C)C[C@@]21CC | inactive
38 | CCCCCCCCCCCCCCCC(=O)OCC(COC(=O)CCCCCCCCCCCCCCC)OC(=O)CCCCCCCCCCCCCCC | inactive
39 | CC(C(=O)O)c1ccc(N2Cc3ccccc3C2=O)cc1 (configuration not stated) | inactive
40 | CC(C)=O | inactive
41 | Cc1c(C)c2c(c(C)c1O)CC[C@@](C)(CCC[C@@H](C)CCC[C@@H](C)CCCC(C)C)O2 | inactive
42 | O=C(O)CN(CCN(CC(=O)O)CC(=O)O)CC(=O)O | inactive
43 | CCC(=O)NCCC1CCc2ccc3c(c21)CCO3 (configuration not stated) | inactive
44 | CCOc1ccc2c(c1)C(C)=CC(C)(C)N2 | inactive
45 | COCC(=O)Nc1cc(Sc2ccccc2)ccc1N=C(NC(=O)OC)NC(=O)OC | inactive
46 | Cc1cc(C(=O)NNCc2ccccc2)no1 | inactive
47 | IC(I)I | inactive
48 | C=CCSSSCC=C | inactive
49 | O=C(O)c1cc(=O)c2c3nc4ccccc4oc-3cc(=O)c2[nH]1 | inactive
50 | CCCCCCC(O)C/C=C/CCCCCCCC(=O)O (configuration not stated) | inactive
51 | C[C@]12O[C@H](C[C@]1(O)CO)n1c3ccccc3c3c4c(c5c6ccccc6n2c5c31)CNC4=O | 4470 nM (active)
52 | CC1=CCC(C(C)(C)O)CC1 (configuration not stated) | inactive
